Results on 29 molecules are retold here after PubChem BioAssay (Tox21).

“And” between values parts separate entries of the source, which are not always exact repeats. Equal entries are not always repeated. Records with an inconclusive call do not appear. Where a structure was tested more than once in an assay, its records may differ in their call. The source made the active and inactive calls. Unless noted, calls come from the whole dose curve; as a rule, active = well fitted curve in the direction sought with a large enough effect in the repeat runs; inconclusive = weak or mixed curves; inactive = no such curve, though single readings can be large; an effect the other way counts as inactive or inconclusive.

Experiment [1] is described as follows: qHTS assay to identify small molecule antagonists of the thyroid receptor (TR) signaling pathway - cell viability counter screen (AID 743064). Note: nearly all actives have a fitted effect of over 50% in size. The gist of the method: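 Same-well viability check: GH3.TRE-Luc cells stimulated with 1 nM T3 alongside test compound for 23.5 h, followed by CellTiter-Fluor fluorescence.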
Experiment [2] in a line: qHTS assay to identify small molecule antagonists of the thyroid receptor (TR) signaling pathway (AID 743065). Note: nearly all actives have a fitted effect of over 55% in size. Note: potency is the fitted concentration of half-maximal effect. Summed up:
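GH3.TRE-Luc rat pituitary cells carrying two TR response elements driving luciferase were plated for 4 h, given compound plus 1 nM T3 (final), and incubated 23.5 h at 37 C. ONE-Glo luminescence measured reporter inhibition; CellTiter-Fluor fluorescence tracked cytotoxicity.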

The test system of experiment [3] is thyroid hormone receptor (rat, GH3 cells). Briefly: qHTS assay to identify small molecule agonists of the thyroid receptor (TR) signaling pathway (AID 743066; calls by dose curve).
The target of experiment [4] is Estrogen receptor (Homo sapiens) (UniProt P03372). Briefly: qHTS assay to identify small molecule antagonists of the estrogen receptor alpha (ER-alpha) signaling pathway (AID 743069; active = well fitted curve in the direction sought with a large enough effect in the signal ratio in the repeat runs, not every such curve was filed as active; the % refers to the signal ratio). The gist of the method:
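Screening used a UAS-driven beta-lactamase reporter integrated into HEK293 cells expressing ER-alpha, stimulated with 17beta-estradiol alongside test compounds over 18 hr at 37C; signal came from LiveBLAzer B/G FRET fluorescence.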

A short description of experiment [5]: qHTS assay to identify small molecule antagonists of the estrogen receptor alpha (ER-alpha) signaling pathway - cell viability counter screen (AID 743074; calls by dose curve; note: nearly all actives have a fitted effect of over 45% in size).
For experiment [6], the target named is Estrogen receptor (Homo sapiens) (UniProt P03372). Description: qHTS assay to identify small molecule agonists of the estrogen receptor alpha (ER-alpha) signaling pathway (AID 743075; calls by dose curve).
Sequence of Estrogen receptor (Homo sapiens) (P03372 whole entry, looked up): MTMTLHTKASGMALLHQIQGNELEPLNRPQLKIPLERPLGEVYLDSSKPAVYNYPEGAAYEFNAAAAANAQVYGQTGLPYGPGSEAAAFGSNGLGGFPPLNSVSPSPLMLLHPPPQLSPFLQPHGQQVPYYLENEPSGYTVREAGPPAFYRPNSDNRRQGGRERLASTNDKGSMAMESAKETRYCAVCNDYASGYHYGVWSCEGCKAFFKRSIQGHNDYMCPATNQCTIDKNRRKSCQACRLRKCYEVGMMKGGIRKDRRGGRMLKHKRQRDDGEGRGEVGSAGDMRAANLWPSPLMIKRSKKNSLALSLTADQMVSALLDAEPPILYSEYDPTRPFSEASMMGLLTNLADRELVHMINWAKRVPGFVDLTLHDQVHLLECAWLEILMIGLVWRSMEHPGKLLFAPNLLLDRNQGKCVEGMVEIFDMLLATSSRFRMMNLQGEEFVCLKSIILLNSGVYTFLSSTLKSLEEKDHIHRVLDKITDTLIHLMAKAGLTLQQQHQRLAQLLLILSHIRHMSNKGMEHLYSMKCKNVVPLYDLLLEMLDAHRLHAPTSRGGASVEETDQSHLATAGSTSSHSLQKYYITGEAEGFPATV
For experiment [7] the target is unchanged. Briefly: qHTS assay to identify small molecule agonists of the estrogen receptor alpha (ER-alpha) signaling pathway using the BG1 cell line (AID 743079). Note: nearly all actives have a fitted effect of over 20% in size. Note: potency is the fitted concentration of half-maximal effect. Conditions: BG1Luc4E2 cells, ERE-luciferase agonist, 22 h; activation: at 70.3 µM (top of the series) unless noted.
The nature of experiment [8]: qHTS assay to identify small molecule antagonists of the estrogen receptor alpha (ER-alpha) signaling pathway using the BG1 cell line (AID 743080; calls by dose curve;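 note: BG1 cells stimulated with 17beta-estradiol alongside compound; nearly all actives have a fitted effect of over 25% in size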). The gist of the method: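 Luciferase inhibition measured with ONE-Glo after 30 min at RT in BG1Luc4E2 cells given test compounds and 17beta-estradiol for 21.5 h at 37 C; CellTiter-Fluor viability read in the same wells beforehand.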

Experiment [9] in a line: qHTS assay to identify small molecule antagonists of the estrogen receptor alpha (ER-alpha) signaling pathway using the BG1 cell line - cell viability counter screen (AID 743081).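 Note: compound given together with 17beta-estradiol as the ER stimulus; nearly all actives have a fitted effect of over 45% in size.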
The next experiment has as its target Aromatase (Homo sapiens) (UniProt P11511). Description: qHTS assay to identify aromatase inhibitors (AID 743083). Note: nearly all actives have a fitted effect of over 55% in size.
% is set by controls: 0 for no effect and ±100 for the full control effect.

Sequence of Aromatase (Homo sapiens) (P11511 whole entry, looked up): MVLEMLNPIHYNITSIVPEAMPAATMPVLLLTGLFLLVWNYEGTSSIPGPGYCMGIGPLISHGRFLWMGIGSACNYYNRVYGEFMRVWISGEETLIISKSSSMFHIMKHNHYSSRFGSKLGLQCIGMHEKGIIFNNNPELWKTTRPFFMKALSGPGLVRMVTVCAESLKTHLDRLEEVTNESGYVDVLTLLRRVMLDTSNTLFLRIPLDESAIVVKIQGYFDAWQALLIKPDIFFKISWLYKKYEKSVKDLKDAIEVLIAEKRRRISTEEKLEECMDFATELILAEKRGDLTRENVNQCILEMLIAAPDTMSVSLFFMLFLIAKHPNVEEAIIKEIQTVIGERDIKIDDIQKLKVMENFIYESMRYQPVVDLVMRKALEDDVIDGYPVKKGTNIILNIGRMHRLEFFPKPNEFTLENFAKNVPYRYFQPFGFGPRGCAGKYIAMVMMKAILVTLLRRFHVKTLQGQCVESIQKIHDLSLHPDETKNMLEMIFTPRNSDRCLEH

For the molecule `O=C1C(N(CO)C(=O)NCO)N(CO)C(=O)N1CO` (centres undefined), the Potency result in experiment [1], in experiment [2], in experiment [3], in experiment [4], in [5] and in [6] was “inactive” throughout. Further, the Potency result (in experiment [7]; in [8]; in [9]; in the experiment with Aromatase (Homo sapiens)) was “inactive” each time.

In the case of `O=Cc1ccc(CO)o1`, the Potency entry in [1], in [2], in experiment [3], in experiment [5], in experiment [6] and in experiment [7] was “inactive” each time. For the same molecule, the Potency result (in experiment [8]; in [9]; with Aromatase (Homo sapiens)) was “inactive” throughout.

Turning to `Cc1ccc(C(C)C)cc1`, the Potency result in experiment [1], in experiment [2], in experiment [3], in experiment [5], in experiment [6] and in [7] was “inactive” throughout. For the same molecule, the Potency result (in experiment [8]; in experiment [9]; in the experiment with Aromatase (Homo sapiens)) was “inactive” in each case.

For the molecule `OC[C@H]1O[C@@H](Oc2ccc(O)cc2)[C@H](O)[C@@H](O)[C@@H]1O`, the Potency entry in experiment [1], in experiment [2], in [3], in experiment [5], in experiment [6] and in experiment [7] was “inactive” in each case. The Potency entry (in experiment [8]; in experiment [9]; in the experiment with Aromatase (Homo sapiens)) was “inactive” each time.

As to `CC(=O)OC/C=C(\C)CCC=C(C)C`, the Potency entry in experiment [1], in experiment [2], in experiment [3], in [4], in experiment [5] and in [6] was “inactive” in each case. In addition, the Potency result (in [7]; in [8]; in [9]; in the experiment with Aromatase (Homo sapiens)) was “inactive” in each case.

As for `N#CCC(=O)O`, the Potency result in experiment [1], in experiment [2], in experiment [3], in [5], in [6] and in experiment [7] was “inactive” throughout. Further, the Potency result (in experiment [8]; in experiment [9]; with Aromatase (Homo sapiens)) was “inactive” in each case.

Turning to `OC1CCCCC1`, the Potency entry in [1], in experiment [2], in [3], in [4], in experiment [5] and in [6] was “inactive” each time. For the same molecule, the Potency result (in [7]; in experiment [8]; in [9]; with Aromatase (Homo sapiens)) was “inactive” throughout.

`NC(=O)NC(N)=O`: the Potency result in experiment [1], in experiment [2], in [3], in experiment [4], in experiment [5] and in experiment [6] was “inactive” throughout. Moreover, the Potency result (in experiment [7]; in experiment [8]; in [9]; in the experiment with Aromatase (Homo sapiens)) was “inactive” each time.

Turning to `CCCCCCCCC(=O)O`, the Potency result in experiment [1], in experiment [2], in [3], in experiment [4], in [5] and in experiment [6] was “inactive” each time. Also, the Potency result (in experiment [7]; in experiment [8]; in experiment [9]; with Aromatase (Homo sapiens)) was “inactive” in each case.

As to `O=C1CCCCCCCCCCC1`, the Potency entry in experiment [1], in experiment [2], in experiment [3], in experiment [5], in [6] and in experiment [7] was “inactive” each time. Further, the Potency entry (in [8]; in experiment [9]; with Aromatase (Homo sapiens)) was “inactive” each time.

With `CCCCCCCCCCCC(=O)N(C)CC(=O)O`, the activity change, negative = cytotoxic in [1] is 15.6% [at 8.44 µM] (inactive). For the same molecule, the Potency in experiment [2] is 59.2 µM (active). Further, the activity, negative = inhibition in experiment [2] is 7.52% [at 8.44 µM] (inactive). The Potency result (in [3]; in [5]; in [6]; in experiment [8]; in experiment [9]; in the experiment with Aromatase (Homo sapiens)) was “inactive” throughout. Besides, the activation in experiment [7] was -3.44% [at 8.47 µM] (inactive).

With `COc1ccc(N)c(OC)c1`, the Potency result in experiment [1], in [2], in experiment [3], in experiment [5], in [6] and in experiment [7] was “inactive” throughout. For the same molecule, the Potency result (in experiment [8]; in experiment [9]; in the experiment with Aromatase (Homo sapiens)) was “inactive” each time.

As to `C1CCCNCC1`, the Potency entry in [1], in experiment [2], in [3], in experiment [5], in [6] and in experiment [7] was “inactive” throughout. In addition, the Potency result (in experiment [8]; in [9]; with Aromatase (Homo sapiens)) was “inactive” each time.

For the molecule `Brc1ccc(Oc2ccc(Br)cc2)cc1`, the Potency result in experiment [1], in [2], in experiment [3], in [5] and in [9] was “inactive” in each case.

`CC(=O)OCc1ccc2c(c1)OCO2`: the Potency entry (in experiment [1]; in experiment [2]; in experiment [3]; in experiment [5]; in experiment [9]; with Aromatase (Homo sapiens)) was “inactive” in each case.

In the case of `COC(=O)CCCCC(=O)OC`, the Potency entry in experiment [1], in experiment [2], in experiment [3], in experiment [5], in [6] and in experiment [7] was “inactive” each time. Moreover, the Potency entry (in experiment [8]; in experiment [9]; with Aromatase (Homo sapiens)) was “inactive” each time.

In the case of `CCCCC(=O)O`, the Potency result in experiment [1], in experiment [2], in [3], in experiment [5], in [6] and in experiment [8] was “inactive” in each case. Also, the Potency result (in experiment [9]; in the experiment with Aromatase (Homo sapiens)) was “inactive” throughout. The Potency entry in experiment [7] is “inactive and 49.1 µM (active)”.

As to `CC(=O)C(C)C`, the Potency entry in [1], in [2], in [3], in experiment [5], in [6] and in experiment [7] was “inactive” each time. The Potency entry (in [8]; in [9]; with Aromatase (Homo sapiens)) was “inactive” each time.

For the molecule `CC(=O)OC(C)(C)C1CC=C(C)CC1` (centres undefined), the Potency entry in [1], in experiment [2], in experiment [3], in experiment [5], in experiment [6] and in [8] was “inactive” each time. Moreover, the Potency result (in experiment [9]; with Aromatase (Homo sapiens)) was “inactive” in each case. Besides, the Potency entry in experiment [7] was “inactive and 54.5 µM (active)”.

For the molecule `CS(=O)(=O)c1ccc(Cl)cc1`, the Potency entry (in experiment [1]; in experiment [2]; in [3]; in [5]; in experiment [9]; with Aromatase (Homo sapiens)) was “inactive” each time.

With `CO[Si](CCCNCCN)(OC)OC`, the Potency entry (in experiment [1]; in experiment [2]; in [3]; in experiment [5]; in experiment [9]; with Aromatase (Homo sapiens)) was “inactive” throughout.

In the case of `CC(=O)OCCC(C)C`, the Potency entry (in experiment [1]; in [2]; in experiment [3]; in experiment [5]; in experiment [9]; with Aromatase (Homo sapiens)) was “inactive” each time.

Consider `CN1Cc2c(N)cccc2C(c2ccccc2)C1` (centres undefined), for which the Potency entry in [1], in experiment [2], in experiment [3], in experiment [5] and in [9] was “inactive” each time.

With `C=C(CC(=O)O)C(=O)O`, the Potency entry (in experiment [1]; in experiment [2]; in [3]; in experiment [5]; in experiment [9]; with Aromatase (Homo sapiens)) was “inactive” throughout.

For the molecule `CCCOC(=O)NCCCN(C)C`, the Potency entry (in [1]; in [2]; in [3]; in experiment [5]; in experiment [9]; with Aromatase (Homo sapiens)) was “inactive” throughout.

In the case of `CC(COCC(C)OC(=O)c1ccccc1)OC(=O)c1ccccc1` (centres undefined), the Potency entry (in experiment [1]; in experiment [2]; in experiment [3]; in [5]; in [9]; with Aromatase (Homo sapiens)) was “inactive” each time.

In the case of `NCCNCCNCCN`, the Potency entry in experiment [1], in [2], in [3], in experiment [5] and in experiment [9] was “inactive” in each case.

Turning to `CCCCCNCCCCC`, the Potency entry (in [1]; in experiment [2]; in experiment [3]; in experiment [5]; in experiment [9]; with Aromatase (Homo sapiens)) was “inactive” throughout.

`C[n+]1ccn(CCO)c1`: the Potency entry in experiment [1], in experiment [2], in experiment [3], in experiment [5], in [8] and in experiment [9] was “inactive” each time. Moreover, the Potency result with Aromatase (Homo sapiens) is “inactive”.
